Assay results as given in PubChem BioAssay (NCI).
About 83,000 compounds went through this panel and 20% of them were active in at least one assay; those are over-represented in the sample as a whole.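 Assay: single dose, 48 h. Readout: percent growth (0 = no net growth; negative = cell death). Active: <10.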 Values without a mark were called inactive. Active and inactive are the calls of the source.

Legend:
Assay in all cases: NCI-60 one-dose screen, 48 h (100 = growth as untreated, 0 = no growth, -100 = all killed)
Conditions in all cases: 10 µM
[1] = system: HCT-15 colon
[2] = system: HT29 colon
[3] = system: SNB-75 CNS
[4] = system: SNB-19 CNS
[5] = system: U251 CNS
[6] = system: PC-3 prostate
[7] = system: SK-MEL-5 melanoma
[8] = system: UACC-62 melanoma
[9] = system: LOX IMVI melanoma
[10] = system: SK-MEL-28 melanoma
[11] = system: SK-MEL-2 melanoma
[12] = system: EKVX NSCLC
[13] = system: UO-31 renal
[14] = system: TK-10 renal
[15] = system: ACHN renal
[16] = system: CAKI-1 renal
[17] = system: A498 renal
[18] = system: CCRF-CEM leukemia
[19] = system: MOLT-4 leukemia

Compound	growth [1]	growth [2]	growth [3]	growth [4]	growth [5]	growth [6]	growth [7]	growth [8]	growth [9]	growth [10]	growth [11]	growth [12]	growth [13] [%]	growth [14]	growth [15]	growth [16]	growth [17]	growth [18]	growth [19]
CCCCCCCCCCSC(=N)N (tested in a mixture with another compound)	12%	3.13% (active)	91.2%	75.8%	31.6%	65.5%	80.5%	9.19% (active)	48.9%	72.1%	81.2%	74.8%	64.4	90.1%	81.1%	87.9%	80.1%	56.2%	43.9%
C[C@H](NC(=O)[C@@H]1CSSC[C@@H](NC(=O)Cc2nc3ccccc3cc2O)C(=O)NCC(=O)N1C)c1ccccc1	102%	100%	150%	95.2%	95.7%	81.2%	82.5%	77.9%	31.3%	67.4%	82.3%	99.5%	92	109%	96.8%	99.7%	120%	20.1%	-17.2% (active)
CCOC(=O)Nc1ccc2c(c1)C(=O)N(CCOC)c1ccccc1O2	26.1%	8.18% (active)	31.9%	54.5%	39.3%	38.4%	12.3%	30.6%	38.7%	62.9%	39.9%	45.4%	62.2	58.7%	48.1%	38.7%	4.67% (active)	20.6%	35%
CCCCCC(CCC)COC(=O)c1ccc(OC)cc1 (centres undefined)	99%	101%	89.2%	112%	96%	84.1%	104%	104%	94.5%	110%	96%	100%	85.8	95.6%	106%	92.3%	109%	75.3%	100%
CCc1c(C)[nH]c(=O)c(C(N)=O)c1C#N	95.4%	96.6%	99.9%	90.1%	99.4%	99.4%	103%	88.4%	109%	114%	96.3%	103%	93.5	91.9%	102%	96.3%	105%	99%	107%
c1ccc(CNc2nc(Nc3ccc(-c4nc5ccccc5[nH]4)cc3)c3cn[nH]c3n2)cc1	0.22% (active)	-13.9% (active)	33%	36.3%	-19.8% (active)	11.8%	-96.4% (active)	-40.9% (active)	-42.1% (active)	-8.67% (active)	-59.2% (active)	18%	29.9	20.4%	-5.37% (active)	7.33% (active)	27.6%	9.8% (active)	-39.7% (active)
CCN(CC)CCOC(=O)c1ccc(NC(=O)Nc2cccc(Cl)c2)cc1	95.6%	96.3%	81.8%	108%	96.5%	94.7%	101%	102%	94.6%	106%	94.7%	99.2%	92.5	96.1%	108%	96.8%	79.5%	-4.69% (active)	84.9%
CCC(CCNc1cc(OC)cc2cccnc12)CN1C(=O)c2ccccc2C1=O (centres undefined)	93.1%	105%	84%	103%	102%	89.2%	105%	97.5%	90.6%	117%	108%	95.5%	94.7	119%	102%	92.8%	117%	99.3%	108%
Cc1c(C(=O)N[C@H](CO)Cc2ccccc2)[nH]c2ccc(Cl)cc2c1=O	100%	90.1%	99.9%	106%	92.7%	97.6%	99%	92.9%	97.9%	114%	95.7%	94.4%	98.2	94.5%	101%	94.8%	98%	94.8%	92.2%
O=C1CC[C@@H](C(=O)N[C@H]2CSSC[C@@H](C(=O)N/C=C/c3ccc(O)cc3)NC(=O)[C@H](Cc3ccccc3)NC(=O)[C@@H]3CCCN3C(=O)[C@@H]3CCCN3C2=O)N1	97%	99.8%	100%	94.4%	96.2%	87.3%	97.5%	99.7%	94.5%	101%	93.5%	95%	101	94.8%	100%	96.5%	108%	68%	88.9%
O=S(=O)(NC1c2ccccc2Oc2ccccc21)c1ccccc1	91.8%	92.2%	88.4%	105%	91.9%	88.2%	102%	97.8%	87.5%	101%	94%	102%	81.9	86.4%	84.5%	90.1%	92.2%	61.8%	88.1%
Cc1noc(C)c1-c1ccc2nc(NC(=O)[C@H]3CCN(C#N)C3)cn2c1	84.4%	78.1%	67.7%	108%	93.7%	91.7%	86.6%	77.7%	77.7%	104%	74.1%	94%	66.9	81.2%	65.3%	74.4%	88.9%	105%	95.9%
c1ccc(C2CCCCC2)c(OCCCCCN2CCNCC2)c1	-34.7% (active)	3.84% (active)	48.3%	71.1%	26.1%	43.6%	16.5%	-51.3% (active)	-35% (active)	-15.8% (active)	82%	67.4%	66.6	83.2%	53.3%	66.2%	52.4%	27.1%	33.5%
NC1CCC(Nc2nc(NCc3ccc(-c4ccccc4O)nc3)c3ncn(C4CCCC4)c3n2)CC1 (centres undefined)	-4.18% (active)	-22.5% (active)	-70.1% (active)	8.53% (active)	-23% (active)	-3.87% (active)	-94.1% (active)	-55% (active)	-82.8% (active)	-58.9% (active)	-81.4% (active)	-20.1% (active)	14.2	0.221% (active)	-3.2% (active)	14.1%	-82.1% (active)	-5.6% (active)	-11.2% (active)
CCCc1ccnc(NS(=O)(=O)c2ccc(N)cc2)n1	105%	72.9%	88.2%	76.6%	54.6%	60.7%	84.3%	85.7%	82.9%	78.9%	97.7%	58.5%	86.5	93.4%	112%	103%	79.2%	46.4%	81.9%
CCC1(C)OC(=O)NC1=O (centres undefined)	100%	99.9%	100%	108%	99%	79.3%	98.2%	103%	94.3%	108%	106%	101%	88.6	99.3%	102%	97.8%	125%	83.1%	112%
